± gives the standard deviation.
Test system: MILI (PIWIL2) piRISC loaded with L1MC piRNA (26 nt);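 note: 1 nM active piRISC with 0.1 nM target library at 33 °C single turnover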
Assay: pre-steady-state target cleavage rate (min^-1); guide: L1MC piRNA 5'p-UAACUAAAUACUAUGCAAGCUGUAGG; higher = faster piRNA-guided slicing of the target
Conditions: auxiliary factor: 500 nM mouse GTSF1
How it was run: (§1)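 A transcribed, DNA-blocked target RNA library […] was incubated at 33 °C for 0–8 or 0–960 min with 1 nM active affinity-purified piRISC carrying one synthetic guide, in HEPES–potassium acetate buffer with or without 500 nM GTSF1 partner protein. Uncleaved targets were then sequenced and normalised to depth and to weakly complementary targets. Data from three trials were pooled, with k3 capped at 0.0001 min^-1, and a burst-and-steady-state fit yielded the pre-steady-state cleavage rate.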

Row | Sequence | pre-steady-state target cleavage rate
1 | UCCUGCUACAGCUUGCAUAGAAUUUAGAUA | 0.0657 ± 0.021
2 | UCCUCCUACAGCUUGCAUAGAAUUUAGUUA | 0.1 ± 0.021
3 | UCCUCCUACAGCUUGCAUACUAUUUAGAUA | 0.0353 ± 0.01
4 | UCCUGGAUGAGCUUGCUUAGUAUUUAGAUA | 0.128 ± 0.02
5 | UCCUGCUAGAGCUUGCAUAGUAUUUACAAA | 0.146 ± 0.039
6 | UCCUGGAACAGCUUGCAUAGAAUUUAGUAA | 0.0627 ± 0.014
7 | UCCUGGAAGUGCUUGCAUAGUAUUUAGUAA | 0.136 ± 0.022
8 | UCCUGCUACAGCUUGCAUAGUAUUAACAAA | 0.0401 ± 0.011
9 | UCCUCCUACAGCUUGCAUUGUAUUAAGUUA | 0.132 ± 0.023
10 | UCCUGGAUGAGCUUGUCAUAGUAUUUAGUUA | 0.0971 ± 0.013
11 | UCCUGCUACAGCUUGCAUAGUAUUUAGUA | 0.335 ± 0.07
12 | UCCUGGAUGAGCUAGCAUAGAAUUUAGUUA | 0.0337 ± 0.011
13 | UCCUGCUACAGCUUGCAUAGAAUAUAGUUA | 0.0873 ± 0.021
14 | UCCUGCUACAGCAUCCAUAGUAUUUAGUUA | 0.195 ± 0.047
15 | UCCUGGUACUCCUUGCAUAGUAUUUAGUAA | 0.131 ± 0.032
16 | UCCUGGAUCAGCUUGCAUAGUAUUUACAUA | 0.0335 ± 0.0081
17 | UCCUCCUACAGCUUGCUUAGUAUUUUCAAA | 0.0605 ± 0.014
18 | UCCUGCUACAGCUUGCAUUGUAUUUACAAA | 0.0245 ± 0.01
19 | UCCUGCUACAGCUUGCAUAGUAUUUAGAUA | 0.15 ± 0.029
20 | UCCUCCUACACGAUGCAUAGUAUUUAGAAA | 0.102 ± 0.021

Row | Sequence | pre-steady-state target cleavage rate
21 | UCCUGCUACAGCUUGCAUAGUAUUUAGAUUA | 0.135 ± 0.023
22 | UCCUGGAUCACGAUGCAUAGUAUUUAGUAA | 0.173 ± 0.016
23 | UCCUGCUACAGCUUGCAUAGUAUUUAGUGUA | 0.244 ± 0.048
24 | UCCUGGUACAGCUUGCAUAGUAUUAUCUAA | 0.0327 ± 0.012
25 | UCCUGGAUCAGCUUGCAUAGUAUUAAGAAA | 0.0751 ± 0.02
26 | UCCUCCUAGAGCUUGCAUACUAUUUAGUUA | 0.101 ± 0.018
27 | UCCUGCUACAGCUUGCAUAGUAUAUAGUAA | 0.0474 ± 0.018
28 | UCCUGGAUGAGCUUGCCAUAGUAUUUAGUUA | 0.0808 ± 0.016
29 | UCCUCCUACAGCUUGCUUAGUAUUUACAAA | 0.0922 ± 0.021
30 | UCCUGGAUCAGCUUGCAUAGUAUUAAGUAA | 0.178 ± 0.03
31 | UCCUCCUACAGGUUGCAUAGUAUUUAGAAA | 0.12 ± 0.023
32 | UCCUCCUACAGCAUGCAUAGUAUUUAGAAA | 0.211 ± 0.03
33 | UCCUCCUACAGCUUGCAUAGUAAAUUCAAA | 0.125 ± 0.03
34 | UCCUGGAUCAGCUUGCAAUAGUAUUUAGUUA | 0.00703 ± 0.0039
35 | UCCUGGAACAGCUUGGAUAGUAUUAAGUUA | 0.186 ± 0.033
36 | UCCUGGUACAGCUUGCAUAGUAAUUACAAA | 0.021 ± 0.0095
37 | UCCUCCUACUGCUUGCAUAGUAUUUACUUA | 0.0701 ± 0.013
38 | UCCUGCUACACCUUGCAUACUAUUUAGUUA | 0.0767 ± 0.022
39 | UCCUGCUACUGCUUGCAUAGUAUAUAGUUA | 0.121 ± 0.018

Test system: EfPiwi piRISC loaded with L1MC piRNA (26 nt)
Assay: pre-steady-state target cleavage rate (min^-1); auxiliary factor: 500 nM Ephydatia muelleri Gtsf1; guide: L1MC piRNA 5'p-UAACUAAAUACUAUGCAAGCUGUAGG; MIWI and MILI are mouse PIWI proteins and EfPiwi is from a freshwater sponge; tags in brackets are library labels; higher = faster piRNA-guided slicing of the target
Conditions: not given
How it was run: as §1

Row | Sequence | pre-steady-state target cleavage rate
40 | UCCUGCUACAGCUUGCAUAGAAUUUAGAUA | 0.00319 ± 0.0012
41 | UCCUCCUACAGCUUGCAUAGAAUUUAGUUA | 0.0078 ± 0.0023
42 | UCCUCCUACAGCUUGCAUACUAUUUAGAUA | 0.00315 ± 0.0027
43 | UCCUGGAUGAGCUUGCUUAGUAUUUAGAUA | 0.00382 ± 0.0029
44 | UCCUGCUAGAGCUUGCAUAGUAUUUACAAA | 0.00266 ± 0.0021
45 | UCCUGGAACAGCUUGCAUAGAAUUUAGUAA | 0.00292 ± 0.002
46 | UCCUGGAAGUGCUUGCAUAGUAUUUAGUAA | 0.00343 ± 0.0027
47 | UCCUGCUACAGCUUGCAUAGUAUUAACAAA | 0.00321 ± 0.0023
48 | UCCUCCUACAGCUUGCAUUGUAUUAAGUUA | 0.00681 ± 0.0032
49 | UCCUGGAUGAGCUUGUCAUAGUAUUUAGUUA | 0.00721 ± 0.0027
50 | UCCUGCUACAGCUUGCAUAGUAUUUAGUA | 0.00529 ± 0.0019
51 | UCCUGGAUGAGCUAGCAUAGAAUUUAGUUA | 0.00286 ± 0.0026
52 | UCCUGCUACAGCUUGCAUAGAAUAUAGUUA | 0.00332 ± 0.0022
53 | UCCUGCUACAGCAUCCAUAGUAUUUAGUUA | 0.00233 ± 0.0017
54 | UCCUGGUACUCCUUGCAUAGUAUUUAGUAA | 0.00302 ± 0.002
55 | UCCUGGAUCAGCUUGCAUAGUAUUUACAUA | 0.00271 ± 0.0021
56 | UCCUCCUACAGCUUGCUUAGUAUUUUCAAA | 0.00322 ± 0.003
57 | UCCUGCUACAGCUUGCAUUGUAUUUACAAA | 0.00313 ± 0.0028
58 | UCCUGCUACAGCUUGCAUAGUAUUUAGAUA | 0.00539 ± 0.0023
59 | UCCUCCUACACGAUGCAUAGUAUUUAGAAA | 0.00369 ± 0.0021

Row | Sequence | pre-steady-state target cleavage rate
60 | UCCUGCUACAGCUUGCAUAGUAUUUAGAUUA | 0.00658 ± 0.0023
61 | UCCUGGAUCACGAUGCAUAGUAUUUAGUAA | 0.00397 ± 0.0033
62 | UCCUGCUACAGCUUGCAUAGUAUUUAGUGUA | 0.00597 ± 0.0021
63 | UCCUGGUACAGCUUGCAUAGUAUUAUCUAA | 0.00312 ± 0.0027
64 | UCCUGGAUCAGCUUGCAUAGUAUUAAGAAA | 0.00459 ± 0.0022
65 | UCCUCCUAGAGCUUGCAUACUAUUUAGUUA | 0.00855 ± 0.0026
66 | UCCUGCUACAGCUUGCAUAGUAUAUAGUAA | 0.00354 ± 0.0018
67 | UCCUGGUACAGCUUGCAUAGUAAUUAGAUA | 0.00477 ± 0.0031
68 | UCCUGGAUGAGCUUGCCAUAGUAUUUAGUUA | 0.0035 ± 0.0026
69 | UCCUCCUACAGCUUGCUUAGUAUUUACAAA | 0.00329 ± 0.003
70 | UCCUGGAUCAGCUUGCAUAGUAUUAAGUAA | 0.00602 ± 0.0026
71 | UCCUCCUACAGGUUGCAUAGUAUUUAGAAA | 0.00461 ± 0.0014
72 | UCCUCCUACAGCAUGCAUAGUAUUUAGAAA | 0.00473 ± 0.002
73 | UCCUCCUACAGCUUGCAUAGUAAAUUCAAA | 0.00279 ± 0.0021
74 | UCCUGGAUCAGCUUGCAAUAGUAUUUAGUUA | 0.0153 ± 0.0038
75 | UCCUGGAACAGCUUGGAUAGUAUUAAGUUA | 0.00405 ± 0.0034
76 | UCCUGGUACAGCUUGCAUAGUAAUUACAAA | 0.00331 ± 0.0026
77 | UCCUCCUACUGCUUGCAUAGUAUUUACUUA | 0.00299 ± 0.0029
78 | UCCUGCUACACCUUGCAUACUAUUUAGUUA | 0.00403 ± 0.0024
79 | UCCUGCUACUGCUUGCAUAGUAUAUAGUUA | 0.00619 ± 0.0031
